Only some compounds are listed: those with a hit (about 21% of all), similar ones and a draw of the others.
RORgamma inh – blocks mouse ROR gamma transcriptional activity. P51450. Drosophila S2 Gal4-RORgamma UAS-luciferase reporter, 20 h. Potency, µM (top dose mostly 53.6 µM), inactives show top-dose activity change, negative = inhibition, hits mostly inhibitors. 310,000 compounds, 5.4% hits. AID 2551; further: potency means the concentration at half of the fitted maximal effect; nearly all actives have a fitted effect of over 60% in size
Target sequence (P51450 whole entry, looked up, the tested form may be a part): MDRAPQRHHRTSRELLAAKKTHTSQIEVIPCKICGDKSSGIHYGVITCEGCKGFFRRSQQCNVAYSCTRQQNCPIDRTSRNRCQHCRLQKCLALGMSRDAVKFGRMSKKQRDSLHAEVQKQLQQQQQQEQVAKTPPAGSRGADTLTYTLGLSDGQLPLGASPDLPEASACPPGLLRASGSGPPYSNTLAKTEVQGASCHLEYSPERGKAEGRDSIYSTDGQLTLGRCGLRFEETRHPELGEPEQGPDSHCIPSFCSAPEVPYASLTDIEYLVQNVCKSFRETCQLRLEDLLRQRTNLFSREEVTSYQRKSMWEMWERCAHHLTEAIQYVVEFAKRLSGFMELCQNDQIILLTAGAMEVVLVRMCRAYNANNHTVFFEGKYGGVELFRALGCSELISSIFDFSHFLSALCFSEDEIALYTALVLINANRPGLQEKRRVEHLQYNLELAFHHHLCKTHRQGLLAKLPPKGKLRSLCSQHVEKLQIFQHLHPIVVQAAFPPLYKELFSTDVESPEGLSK
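In this cell-based reporter format, copper sulfate (700 uM final) drives Gal4–ROR gamma fusion expression from a metallothionein promoter in Drosophila Schneider cells; compounds preincubated 1 hr, reporter read after 20 hr at ambient temperature.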
ELG1 DNA repair – ELG1-dependent DNA repair inhibition | HEK293T ELG1-luciferase reporter, luminescence, 16 h; DNA damage induced by 5-fluorouridine | Potency, µM (titrated, usually from 46.1 µM), for the others: at the top dose activity change, negative = inhibition, hits mostly inhibitors | 330,000 compounds, 2.3% hits | AID 504467; further: potency means the concentration at half of the fitted maximal effect; nearly all actives have a fitted effect of over 55% in size
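Cells (2,000 per well) received 5-fluorouridine plus test compound or DMSO and were incubated 16 hr at 37 °C, 5% CO2. Luciferase activity was read by luminescence 30 min after ONE-Glo addition; signal suppression marked inhibition of damage-induced ELG1 function.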
DT40 TDP1 CPT – DT40-hTDP1 cell growth loss with CPT; 420,000 compounds, 12% hits; Potency, µM (top dose mostly 46.2 µM), inactives show at the top dose activity change, negative = growth inhibition, hits mostly inhibitors; chicken DT40 Tdp1-/-;hTDP1 cells + 20 nM CPT, ATP luminescence, 48 h; AID 686979; further: potency means the concentration at half of the fitted maximal effect; nearly all actives have a fitted effect of over 55% in size
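Cell growth measured by CellTiter-Glo luminescence after a minimum 48 h, 37 C compound exposure with 20 nM CPT in Tdp1-knockout DT40 cells stably expressing hTDP1, seeded 400/well; qHTS titration format.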
IL-1B inflam inh – inflammasome signaling inhibition, IL-1 beta readout | THP-1 LPS/ATP IL-1B secretion, AlphaLISA, 16 h; hits give low values | activity change, % at 57.5 µM | 360,000 compounds, 4.7% hits | AID 743279; in the data active means activity change below about -50%; inconclusive means mostly about -30% to -49%
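Secreted IL-1B measured by AlphaLISA bead assay after 16 h compound exposure of THP-1 cells; compounds (final up to 57.5 uM) added 1 h before LPS (250 ng/mL) and ATP (1.25 mM) stimulation; lower signal means less secretion.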
VP16 counter – counter-screen for ROR gamma inhibitors: Gal4-VP16 reporter. Drosophila S2 Gal4-VP16 UAS-luciferase, luminescence, 20 h. Potency, µM (top dose mostly 53.6 µM), without a hit: at the top dose activity, negative = inhibition, actives largely listed as inhibitors. 310,000 compounds, 3.5% hits. AID 2546;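 further: Gal4-VP16 expression switched on by copper sulfate through the metallothionein promoter; potency means the concentration at half of the fitted maximal effect; nearly all actives have a fitted effect of over 50% in size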
TDP1 cell noCPT – qHTS for Inhibitors of human tyrosyl-DNA phosphodiesterase 1 (TDP1): qHTS in cells in absence of CPT; Potency, µM (doses to about 46.2 µM), inactives show top-dose activity change, negative = growth inhibition, actives largely listed as inhibitors; AID 686978, 2013; DT40 Tdp1-/- hTDP1 cells, no CPT, ATP luminescence, 48 h; 420,000 compounds, 15% hits; further: potency means the concentration at half of the fitted maximal effect; nearly all actives have a fitted effect of over 55% in size
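Luminescent ATP content (CellTiter-Glo) served as the growth readout. Knockout chicken DT40 cells expressing human TDP1 were exposed to compounds without camptothecin for a minimum 48 hr at 37 °C.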
Starred values were filed as active, the others as inactive; i = inactive; u = inconclusive; x = no result shown; [ ] = another dose, or the depositor's remark. Unless noted, the call rests on the fitted dose curve; in most records, active means well fitted curve in the direction sought with a large enough effect; inconclusive means small, poorly fitted or top-dose-only effect, or another doubt; inactive means no such curve, though single readings can be large; an effect the other way counts as inactive or inconclusive. On the % scale 0 is the no-effect control and ±100 the full control effect.

SMILES | RORgamma inh | ELG1 DNA repair | DT40 TDP1 CPT | IL-1B inflam inh | VP16 counter | TDP1 cell noCPT
Cc1cc(C)cc(Cn2cc(CN3CC(N4CCN(Cc5ccccc5F)CC4)CS3(=O)=O)nn2)c1 (configuration not stated) | x | x | u | 13.5 | x | u
CC(C)C[C@@H](CN1CCCC1CN1C(=S)NC[C@@H]1Cc1ccc(O)cc1)N1C[C@H](Cc2ccccc2)N(CC2CCCCC2)C1=S (some centres not stated) | x | x | u | -22.3 | x | u
CCN(CC(=O)Nc1ccc(NC(C)=O)cc1)C(=O)/C=C/c1c(C)nn(-c2ccc(F)cc2)c1C | -25.0% | 8.2µM* | -0.8% | i | 10.7% | -4.7%
Cc1ccc(S(=O)(=O)N2CCN(c3nc(-n4cncn4)nc4ccccc34)CC2)cc1 | x | x | 4.7% | x | x | u
CC(C(=O)c1ccccc1)[n+]1cccc(Cl)c1 (configuration not stated) | x | x | 2.9% | x | x | u
Cc1ccc(OCC(=O)c2ccc3c(c2)CCCC3)cc1C | -19.0% | u | u | -16.0 | -22.8% | u
CCCCNC(=O)c1c(N)[nH]c(C(=O)c2ccccc2)c1-c1ccccn1 | x | x | u | -1.3 | x | u
CCc1cc2c(=O)n(Cc3ccco3)c(SCC(=O)N(C)C3CCS(=O)(=O)C3)nc2s1 (configuration not stated) | 10µM* | 1.1% | -23.8% | 29.5 | u | u
COc1cccc(NC(=O)CN(c2ccccc2OC)S(=O)(=O)c2cccs2)c1 | x | 20.6µM* | u | 3.4 | x | 20.6µM*
O=C(Cn1nnc(-c2ccc(F)cc2)n1)Nc1cccc(S(=O)(=O)N2CCCC2)c1 | x | u | 20.6µM* | 13.0 | x | u
CCN(CC(=O)NC(C)(C)C)C(=O)C(c1ccccc1)c1ccccc1 | 17.1% | 2.9% | 0.9% | 0.0 | -5.0% | -2.4%
O=C(NCCc1ccccc1)c1ccc(S(=O)(=O)N2CCCC2)cc1 | x | u | -1.1% | 4.3 | x | -23.7%
CC(C)[C@H](NC(=O)c1ccccc1)C(=O)OCC(=O)c1ccc(S(=O)(=O)N2CCCCC2)cc1 | x | 21.8% | u | -12.6 | x | -25.1%
COc1ccc(S(=O)(=O)CCC(=O)N2CCN(c3ccccc3F)CC2)cc1 | 35.5% | 7.9% | -7.2% | -7.1 | -6.1% | u
COc1ccc(CCNC(=O)CCc2c(C)c3cc4c(C)coc4c(C)c3oc2=O)cc1OC | x | x | 20.6µM* | x | x | 8.2µM*
C[C@H](NC[C@H](O)CP(=O)(O)Cc1ccccc1)c1ccc(Cl)c(Cl)c1 | 5.7% | x | -2.4% | x | 1.9% | -12.9%
CCN1CCN(c2cc(C)c3cc(NC(=O)c4cncc(Br)c4)ccc3n2)CC1 | -3.1% | u | u | -53.7* | -21.8% | u
OC(c1cccs1)(c1cccs1)C1C[N+]2(CF)CCC1CC2 (configuration not stated) | -7.5% | 26.4% | -2.7% | 1.5 | -11.2% | 1.1%
COc1cc2oc(=O)c(CC(=O)NCCc3ccccc3F)c(C)c2cc1OC | x | x | 1.4% | x | x | -15.7%
CCc1ccc(NC(=O)Cn2c(=O)n(CCCC(=O)NCc3ccc4c(c3)OCO4)c(=O)c3ccccc32)cc1 | x | x | 20.6µM* | x | x | u
COc1cccc(C(=O)C2=NN(C(C)=O)CC2c2ccco2)c1 (configuration not stated) | 0.1% | -9.4% | 7.2% | 34.5 | -14.1% | -13.2%
Cc1nc(N2CCCCC2)c2c(C)c(C(=O)Nc3ccccc3C(F)(F)F)sc2n1 | u | u | 2.06µM* | -16.2 | u | 2.91µM*
O=C(OCC(=O)N1CCN(c2ccccc2)CC1)c1nc(Cl)ccc1Cl | x | 13.4% | 6.9% | 7.7 | x | -28.3%
COC(=O)CNC(=O)[C@@]1(C)C=C[C@@H](Cc2ccccc2)N1C(=O)OC | -33.0% | x | x | x | 8.7% | x
Cc1cc(CNC(=O)CCN2Cc3cc(Cl)ccc3OC(C)C2)nn1C (configuration not stated) | x | x | -121.3%[9.04 µM] | x | x | -9.7%
SMILES | RORgamma inh | ELG1 DNA repair | DT40 TDP1 CPT | IL-1B inflam inh | VP16 counter | TDP1 cell noCPT
CC(=O)OC(C)(C)/C=C/C(=O)[C@](C)(O)C1[C@H](O)C[C@@]2(C)C3CC=C4C(C=C(O[C@@H]5O[C@H](CO)[C@@H](O)[C@H](O)[C@H]5O)C(=O)C4(C)C)[C@]3(C)C(=O)C[C@]12C (some centres not stated) | x | u | 1.64µM* | -15.8 | x | 1.84µM*
Cc1ccc(/C=N/NC(=O)NC23CC4CC(CC(C4)C2)C3)o1 | 30.5% | u | -3.1% | -1.7 | 3.0% | -29.3%
O=C1Nc2ccccc2-n2nnnc2C1N1CCN(c2ccc(C(F)(F)F)cn2)CC1 (configuration not stated) | x | x | 16.4µM* | 20.5 | x | 20.6µM*
O=C(CCN1CCN(c2ccccc2)CC1)N/N=C/c1ccccc1OC(F)F | 11.2µM* | 11.6µM* | 3.6% | 19.0 | u | -25.9%
C=CC[C@@H](CC(=O)N[C@@H](CO)Cc1ccccc1)C(=O)N[C@H](COC(=O)[C@@H](CC=C)CC(=O)OC(C)(C)C)Cc1c[nH]c2ccccc12 | x | 20.6µM* | 16.4µM* | u | x | 3.66µM*
C=C(C(C)=O)C(O)c1ccc2ccccc2c1 (configuration not stated) | 16.3% | x | x | x | -5.0% | x
CCn1c(CN(C)c2ccccc2)nc2ccccc21 | 10µM* | 2.4% | u | -16.6 | 22.4µM* | u
CCOc1ccccc1NC(=O)C(=O)N/N=C/c1cc(Br)ccc1O | 1.78µM* | u | u | 115.5 | u | 10.3µM*
Cc1ccccc1OCCNc1cc(N2CCN(CCO)CC2)ccc1[N+](=O)[O-] | -3.8% | -0.6% | u | -76.3* | -11.8% | u
CC(NC(=O)c1ccc([N+](=O)[O-])o1)C12CC3CC(CC(C3)C1)C2 (configuration not stated) | 2.51µM* | 6.1% | u | -136.0* | -13.2% | u
Clc1ccc(-c2cn3ccccc3n2)cc1 | u | u | -10.7% | 95.7 | -29.4% | -21.1%
O=C(NCCc1ccccc1C(F)(F)F)c1cc(COc2ccccc2)on1 | x | x | 16.4µM* | -5.0 | x | 16.4µM*
CCC(C)c1ccc(NC(=S)N2CCN(c3ccccn3)CC2)cc1 (configuration not stated) | u | -6.6% | -4.9% | 0.7 | 12.6µM* | -27.5%
CC1(C)CC(N=Cc2c(O)n(Cc3ccc4c(c3)OCO4)c(=O)c3ccccc23)CC(C)(C)N1 | u | -4.3% | 6.51µM* | -106.7* | -14.1% | 7.31µM*
COc1ccc(-c2ccc(=O)n(CC(=O)Nc3ccc4c(c3)OCCO4)n2)cc1 | 11.2µM* | 13.0% | u | -0.5 | u | -11.5%
COc1ccnc(CN(C)C(=O)C2CCC(=O)N(Cc3cccc(C(F)(F)F)c3)C2)c1 (configuration not stated) | -2.2% | -5.0% | -17.1% | 37.3 | 12.2% | 15.8%
Cc1cccn2c(=O)c(/C=C(\C#N)C(=O)NC3CCS(=O)(=O)C3)c(N3CCC(C(N)=O)CC3)nc12 (configuration not stated) | 31.8% | 22.4% | 2.7% | 0.0 | -9.7% | -4.6%
CCCCOc1ccc(/C=N/NC(=S)Nc2cccc(C)c2C)cc1 | 1.78µM* | -8.8% | u | 6.2 | 3.16µM* | u
CC(=O)N1c2nc(C(C)C)nn2C2(CCCCC2)[C@@H]2CCCC[C@@H]21 | x | x | 4.11µM* | x | x | 1.84µM*

Screening results from PubChem BioAssay.
